Measured values taken from the supplement of paper PMC10849652.
Targets with a hit are over-represented here; the source holds about 7,900 in all. About 0.6% of all pairs of compound and target were hits.

What was measured:
Assay in all cases: log2 fold change, soluble protein after heating vs DMSO (PISA); higher = thermal stabilisation; K562 cells, 10 uM, 30 min; active = over 0.2 and 3.5 SD of the protein, either way, in both replicates (recomputed)
[1] = compound: CS(=O)(=O)c1ccc(-c2cnc(N)c(C(=O)Nc3ccccc3)n2)cc1
Summary of the method: (§1)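 Soluble protein was quantified by TMTpro 16plex LC-MS/MS after channel sums were equalised. It was obtained as the supernatant after 21,000xg for 90 min from pooled aliquots of K562 cells (2×10^6 cells/mL, 10 μM compound, 30 min) heated for 3 min across 48°C-58°C and extracted in PBS with 0.5% NP-40 at 4°C. Thermal stability values are relative to control samples and come from duplicates. They are given as log2 fold changes.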

crizotinib = compound: C[C@@H](Oc1cc(-c2cnn(C3CCNCC3)c2)cnc1N)c1c(Cl)ccc(F)c1Cl [crizotinib]
Summary of the method: as §1

[2] = compound: C[C@@H]1COCCN1C2=NC(=NC(=C2)C3(CC3)S(=O)(=O)C)C4=C5C=CNC5=CC=C4
Summary of the method: as §1

[3] = compound: C[C@H](C1=CC=C(C=C1)C(=O)NC2=C3C=CNC3=NC=C2)N
Summary of the method: as §1

duvelisib = compound: C[C@H](Nc1ncnc2nc[nH]c12)c1cc2cccc(Cl)c2c(=O)n1-c1ccccc1 [duvelisib]
Summary of the method: as §1

gandotinib = compound: Cc1cc(Nc2cc(CN3CCOCC3)c3nc(C)c(Cc4ccc(Cl)cc4F)n3n2)n[nH]1 [gandotinib]
Summary of the method: as §1

tozasertib = compound: Cc1cc(Nc2cc(N3CCN(C)CC3)nc(Sc3ccc(NC(=O)C4CC4)cc3)n2)n[nH]1 [tozasertib]
Summary of the method: as §1

[4] = compound: Cc1cc(SCc2sc(-c3ccc(C(F)(F)F)cc3)nc2C)ccc1OCC(=O)O
Summary of the method: as §1

doramapimod = compound: Cc1ccc(-n2nc(C(C)(C)C)cc2NC(=O)Nc2ccc(OCCN3CCOCC3)c3ccccc23)cc1 [doramapimod]
Summary of the method: as §1

ispinesib = compound: Cc1ccc(C(=O)N(CCCN)[C@@H](c2nc3cc(Cl)ccc3c(=O)n2Cc2ccccc2)C(C)C)cc1 [ispinesib]
Summary of the method: as §1

bafetinib = compound: Cc1ccc(NC(=O)c2ccc(CN3CC[C@H](N(C)C)C3)c(C(F)(F)F)c2)cc1Nc1nccc(-c2cncnc2)n1 [bafetinib]
Summary of the method: as §1

[5] = compound: Cc1cccc(CC(=O)N2CCc3c2ccc(-c2cn(C)c4ncnc(N)c24)c3F)n1
Summary of the method: as §1

nilotinib = compound: Cc1cn(-c2cc(NC(=O)c3ccc(C)c(Nc4nccc(-c5cccnc5)n4)c3)cc(C(F)(F)F)c2)cn1 [nilotinib]
Summary of the method: as §1

[6] = compound: Cc1nc(Nc2n[nH]c3c2CN(C(=O)N[C@H](CN(C)C)c2ccccc2)C3(C)C)c2sccc2n1
Summary of the method: as §1

dasatinib = compound: Cc1nc(Nc2ncc(C(=O)Nc3c(C)cccc3Cl)s2)cc(N2CCN(CCO)CC2)n1 [dasatinib]
Summary of the method: as §1

[7] = compound: Cc1ncc(-c2ccnc(Nc3ccc(S(C)(=O)=O)cc3)n2)n1C(C)C
Summary of the method: as §1

[8] = compound: Cn1cc(-c2ccc3c(c2)CCN3C(=O)Cc2cccc(C(F)(F)F)c2)c2c(N)ncnc21
Summary of the method: as §1

[9] = compound: Cn1cc(-c2ccc3nnc(C(F)(F)c4ccc5ncccc5c4)n3n2)cn1
Summary of the method: as §1

tipifarnib = compound: Cn1cncc1[C@@](N)(c1ccc(Cl)cc1)c1ccc2c(c1)c(-c1cccc(Cl)c1)cc(=O)n2C [tipifarnib]
Summary of the method: as §1

mubritinib = compound: FC(F)(F)c1ccc(/C=C/c2nc(COc3ccc(CCCCn4ccnn4)cc3)co2)cc1 [mubritinib]
Summary of the method: as §1

Measured: log2 fold change

ACADVL isoform 3 (UniProt P49748)
Chain of UniProt P49748 (P49748 whole entry, looked up): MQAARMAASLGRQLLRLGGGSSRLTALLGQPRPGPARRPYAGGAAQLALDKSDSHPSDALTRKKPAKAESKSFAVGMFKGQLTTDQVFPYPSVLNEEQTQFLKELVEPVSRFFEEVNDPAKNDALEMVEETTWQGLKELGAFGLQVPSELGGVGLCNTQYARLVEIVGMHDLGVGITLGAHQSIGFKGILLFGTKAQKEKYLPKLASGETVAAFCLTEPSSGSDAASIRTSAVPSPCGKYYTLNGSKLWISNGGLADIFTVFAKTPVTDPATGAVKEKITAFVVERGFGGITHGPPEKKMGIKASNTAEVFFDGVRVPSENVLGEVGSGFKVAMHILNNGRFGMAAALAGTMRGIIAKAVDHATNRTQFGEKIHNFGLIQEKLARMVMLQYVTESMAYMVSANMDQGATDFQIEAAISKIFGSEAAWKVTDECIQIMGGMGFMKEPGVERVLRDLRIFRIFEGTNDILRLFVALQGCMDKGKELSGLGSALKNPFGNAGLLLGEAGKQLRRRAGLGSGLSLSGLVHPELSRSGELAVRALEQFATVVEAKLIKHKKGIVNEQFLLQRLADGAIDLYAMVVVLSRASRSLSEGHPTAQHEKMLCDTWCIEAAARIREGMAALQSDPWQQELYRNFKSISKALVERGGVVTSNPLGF
inactive: [1] 0.042 | crizotinib 0.021 | [2] 0.078 | [3] -0.058 | duvelisib 0.081 | gandotinib -0.01 | tozasertib 0.003 | [4] -0.005 | doramapimod -0.065 | ispinesib -0.01 | bafetinib -0.093 | [5] 0 | nilotinib 0.032 | [6] 0.02 | dasatinib -0.016 | [7] -0.007 | [8] 0.022 | [9] 0.026 | tipifarnib -0.01 | mubritinib 0.071

ACAP2 (UniProt Q15057)
Chain of UniProt Q15057 (Q15057 whole entry, looked up): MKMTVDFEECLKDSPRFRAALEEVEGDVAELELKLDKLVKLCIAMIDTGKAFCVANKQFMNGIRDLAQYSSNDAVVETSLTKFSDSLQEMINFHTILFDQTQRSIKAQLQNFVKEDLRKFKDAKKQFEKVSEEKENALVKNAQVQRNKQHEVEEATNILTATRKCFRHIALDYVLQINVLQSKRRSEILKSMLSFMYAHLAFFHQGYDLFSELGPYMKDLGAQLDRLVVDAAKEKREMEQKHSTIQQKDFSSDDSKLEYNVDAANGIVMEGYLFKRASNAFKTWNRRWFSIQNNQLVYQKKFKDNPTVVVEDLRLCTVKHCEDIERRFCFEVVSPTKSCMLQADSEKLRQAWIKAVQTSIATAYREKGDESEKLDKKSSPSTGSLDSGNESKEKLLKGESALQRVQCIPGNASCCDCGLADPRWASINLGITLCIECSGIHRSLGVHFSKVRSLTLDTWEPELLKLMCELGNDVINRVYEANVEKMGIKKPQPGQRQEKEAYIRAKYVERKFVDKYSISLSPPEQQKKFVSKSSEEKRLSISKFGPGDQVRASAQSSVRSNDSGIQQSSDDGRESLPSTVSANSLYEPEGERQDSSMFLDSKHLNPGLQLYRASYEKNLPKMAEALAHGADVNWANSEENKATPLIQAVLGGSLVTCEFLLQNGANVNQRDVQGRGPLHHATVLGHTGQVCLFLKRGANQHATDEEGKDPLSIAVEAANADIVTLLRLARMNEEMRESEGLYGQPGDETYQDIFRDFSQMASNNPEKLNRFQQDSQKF
inactive: [1] 0.032 | crizotinib 0.033 | [2] 0.069 | [3] 0.023 | duvelisib 0.023 | gandotinib -0.07 | tozasertib 0.026 | [4] 0.047 | doramapimod -0.059 | ispinesib 0.002 | bafetinib 0.093 | [5] 0.052 | nilotinib -0.006 | [6] -0.05 | dasatinib -0.04 | [7] 0.051 | [8] -0.073 | [9] -0.051 | tipifarnib -0.097 | mubritinib 0.016

ADD1 isoform 3 (UniProt P35611)
Chain of UniProt P35611 (P35611 whole entry, looked up): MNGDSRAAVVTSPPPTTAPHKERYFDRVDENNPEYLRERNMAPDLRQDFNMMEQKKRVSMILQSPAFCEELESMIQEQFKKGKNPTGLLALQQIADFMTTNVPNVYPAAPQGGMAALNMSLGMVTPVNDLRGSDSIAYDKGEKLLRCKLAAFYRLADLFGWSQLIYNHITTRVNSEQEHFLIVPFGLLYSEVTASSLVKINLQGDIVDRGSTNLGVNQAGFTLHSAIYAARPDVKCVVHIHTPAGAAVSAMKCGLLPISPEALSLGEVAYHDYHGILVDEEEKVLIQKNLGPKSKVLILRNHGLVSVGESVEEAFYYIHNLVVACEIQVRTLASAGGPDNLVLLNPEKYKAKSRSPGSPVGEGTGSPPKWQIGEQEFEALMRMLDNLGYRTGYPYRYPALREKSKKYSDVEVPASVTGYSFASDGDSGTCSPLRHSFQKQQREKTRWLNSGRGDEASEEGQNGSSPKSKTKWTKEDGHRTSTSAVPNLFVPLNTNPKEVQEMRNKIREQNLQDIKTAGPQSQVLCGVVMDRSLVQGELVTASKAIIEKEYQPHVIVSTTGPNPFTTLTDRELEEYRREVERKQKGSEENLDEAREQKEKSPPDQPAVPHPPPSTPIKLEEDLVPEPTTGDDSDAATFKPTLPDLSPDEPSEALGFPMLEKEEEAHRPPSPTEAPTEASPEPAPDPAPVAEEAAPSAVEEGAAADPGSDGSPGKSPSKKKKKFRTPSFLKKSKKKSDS
inactive: [1] 0.018 | crizotinib 0.005 | [2] -0.011 | [3] -0.109 | duvelisib 0.011 | gandotinib -0.054 | tozasertib -0.008 | [4] -0.015 | doramapimod 0.001 | ispinesib 0.045 | bafetinib -0.018 | [5] 0.068 | nilotinib 0.014 | [6] -0.02 | dasatinib 0.041 | [7] -0.093 | [8] 0.009 | [9] 0.014 | tipifarnib 0.015 | mubritinib 0.033

ALG11 (UniProt Q2TAA5)
Chain of UniProt Q2TAA5 (Q2TAA5 whole entry, looked up): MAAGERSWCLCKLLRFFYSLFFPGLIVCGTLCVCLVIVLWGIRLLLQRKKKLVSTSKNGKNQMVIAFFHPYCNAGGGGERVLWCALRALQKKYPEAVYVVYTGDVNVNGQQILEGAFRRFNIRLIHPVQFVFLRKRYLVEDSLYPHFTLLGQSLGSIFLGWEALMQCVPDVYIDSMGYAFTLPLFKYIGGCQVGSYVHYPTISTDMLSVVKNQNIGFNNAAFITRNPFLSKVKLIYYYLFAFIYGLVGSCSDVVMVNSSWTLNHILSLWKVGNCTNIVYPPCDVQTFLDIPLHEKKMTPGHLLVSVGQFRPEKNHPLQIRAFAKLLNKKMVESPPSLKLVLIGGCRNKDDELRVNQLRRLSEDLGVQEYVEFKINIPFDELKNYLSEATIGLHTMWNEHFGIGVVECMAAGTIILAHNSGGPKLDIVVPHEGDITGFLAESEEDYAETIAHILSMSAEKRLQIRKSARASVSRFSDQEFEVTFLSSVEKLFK
inactive: [1] 0.142 | crizotinib 0.007 | [2] 0.103 | [3] -0.04 | duvelisib 0.059 | gandotinib -0.129 | tozasertib 0.036 | [4] 0.015 | doramapimod 0.038 | ispinesib 0.029 | bafetinib -0.078 | [5] 0.086 | nilotinib 0.001 | [6] -0.037 | dasatinib 0.005 | [7] 0.129 | [8] -0.072 | [9] 0.028 | tipifarnib -0.016 | mubritinib 0.066

AKR1C2 (UniProt P52895)
Chain of UniProt P52895 (P52895 whole entry, looked up): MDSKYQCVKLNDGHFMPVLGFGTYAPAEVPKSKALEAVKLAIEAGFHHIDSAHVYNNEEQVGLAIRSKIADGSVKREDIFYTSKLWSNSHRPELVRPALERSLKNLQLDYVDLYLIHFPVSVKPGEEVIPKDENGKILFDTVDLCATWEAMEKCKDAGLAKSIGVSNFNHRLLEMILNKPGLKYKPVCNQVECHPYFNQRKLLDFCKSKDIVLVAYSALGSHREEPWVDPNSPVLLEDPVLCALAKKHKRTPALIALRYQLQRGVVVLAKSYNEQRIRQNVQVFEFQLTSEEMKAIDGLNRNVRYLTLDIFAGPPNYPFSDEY
inactive: [1] 0.005 | crizotinib -0.029 | [2] -0.159 | [3] 0.219 | duvelisib -0.076 | gandotinib 0.089 | tozasertib -0.045 | [4] 0.098 | doramapimod -0.036 | ispinesib 0.077 | bafetinib 0.103 | [5] -0.111 | nilotinib 0.029 | [6] -0.057 | dasatinib -0.012 | [7] 0.028 | [8] -0.07 | [9] 0.223 | tipifarnib 0.271 | mubritinib -0.06

AKT2 (UniProt P31751)
Chain of UniProt P31751 (P31751 whole entry, looked up): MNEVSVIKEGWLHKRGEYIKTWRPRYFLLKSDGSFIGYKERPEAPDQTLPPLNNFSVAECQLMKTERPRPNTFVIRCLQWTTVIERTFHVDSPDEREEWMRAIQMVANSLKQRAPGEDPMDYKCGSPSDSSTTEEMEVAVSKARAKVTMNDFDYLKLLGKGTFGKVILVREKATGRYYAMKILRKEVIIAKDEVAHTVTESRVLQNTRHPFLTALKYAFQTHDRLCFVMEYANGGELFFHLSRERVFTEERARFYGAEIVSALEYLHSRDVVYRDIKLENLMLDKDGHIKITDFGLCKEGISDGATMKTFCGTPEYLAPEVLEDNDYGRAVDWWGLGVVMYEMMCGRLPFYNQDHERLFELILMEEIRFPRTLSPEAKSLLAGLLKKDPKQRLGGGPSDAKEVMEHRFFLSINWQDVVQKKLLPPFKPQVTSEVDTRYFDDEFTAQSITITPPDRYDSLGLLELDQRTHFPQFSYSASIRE
inactive: [1] 0.035 | crizotinib -0.18 | [2] -0.211 | [3] 0.051 | duvelisib 0.039 | gandotinib -0.233 | tozasertib -0.075 | [4] 0.113 | doramapimod 0.015 | ispinesib -0.083 | bafetinib 0.021 | [5] 0.049 | nilotinib -0.037 | [6] -0.144 | dasatinib -0.145 | [7] -0.108 | [8] 0.019 | [9] -0.034 | tipifarnib -0.185 | mubritinib 0.037

ARL2BP (UniProt Q9Y2Y0)
Chain of UniProt Q9Y2Y0 (Q9Y2Y0 whole entry, looked up): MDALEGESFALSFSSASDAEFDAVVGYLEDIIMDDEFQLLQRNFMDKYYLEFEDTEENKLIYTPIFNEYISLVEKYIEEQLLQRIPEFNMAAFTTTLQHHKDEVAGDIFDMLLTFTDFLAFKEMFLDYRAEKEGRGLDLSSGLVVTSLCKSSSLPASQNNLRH
inactive: [1] 0.077 | crizotinib -0.128 | [2] -0.017 | [3] -0.038 | duvelisib -0.004 | gandotinib -0.166 | tozasertib 0.006 | [4] 0.044 | doramapimod 0.101 | ispinesib -0.042 | bafetinib 0.001 | [5] 0 | nilotinib -0.078 | [6] -0.086 | dasatinib -0.069 | [7] -0.103 | [8] 0.125 | [9] 0.011 | tipifarnib -0.091 | mubritinib -0.027
